Experimental data published in the supplement of paper PMC11732987, “Enantioselective OTUD7B fragment discovery through chemoproteomics screening and high-throughput optimisation” (Communications Chemistry, 2025).

What was measured:
Assay in all cases: log2 ratio of Biotin-Ahx-Ub-VS probe labelling (fragment/DMSO); higher = less target engagement (more negative = stronger competition), active = hit call of the paper (q ≤ 0.05, log2 ratio ≤ -1)
Details in all cases: compound concentration: 200 uM; treatment time: 3 h
[1] = target: T1, USP19 (UniProt O94966)
T1 sequence (whole entry): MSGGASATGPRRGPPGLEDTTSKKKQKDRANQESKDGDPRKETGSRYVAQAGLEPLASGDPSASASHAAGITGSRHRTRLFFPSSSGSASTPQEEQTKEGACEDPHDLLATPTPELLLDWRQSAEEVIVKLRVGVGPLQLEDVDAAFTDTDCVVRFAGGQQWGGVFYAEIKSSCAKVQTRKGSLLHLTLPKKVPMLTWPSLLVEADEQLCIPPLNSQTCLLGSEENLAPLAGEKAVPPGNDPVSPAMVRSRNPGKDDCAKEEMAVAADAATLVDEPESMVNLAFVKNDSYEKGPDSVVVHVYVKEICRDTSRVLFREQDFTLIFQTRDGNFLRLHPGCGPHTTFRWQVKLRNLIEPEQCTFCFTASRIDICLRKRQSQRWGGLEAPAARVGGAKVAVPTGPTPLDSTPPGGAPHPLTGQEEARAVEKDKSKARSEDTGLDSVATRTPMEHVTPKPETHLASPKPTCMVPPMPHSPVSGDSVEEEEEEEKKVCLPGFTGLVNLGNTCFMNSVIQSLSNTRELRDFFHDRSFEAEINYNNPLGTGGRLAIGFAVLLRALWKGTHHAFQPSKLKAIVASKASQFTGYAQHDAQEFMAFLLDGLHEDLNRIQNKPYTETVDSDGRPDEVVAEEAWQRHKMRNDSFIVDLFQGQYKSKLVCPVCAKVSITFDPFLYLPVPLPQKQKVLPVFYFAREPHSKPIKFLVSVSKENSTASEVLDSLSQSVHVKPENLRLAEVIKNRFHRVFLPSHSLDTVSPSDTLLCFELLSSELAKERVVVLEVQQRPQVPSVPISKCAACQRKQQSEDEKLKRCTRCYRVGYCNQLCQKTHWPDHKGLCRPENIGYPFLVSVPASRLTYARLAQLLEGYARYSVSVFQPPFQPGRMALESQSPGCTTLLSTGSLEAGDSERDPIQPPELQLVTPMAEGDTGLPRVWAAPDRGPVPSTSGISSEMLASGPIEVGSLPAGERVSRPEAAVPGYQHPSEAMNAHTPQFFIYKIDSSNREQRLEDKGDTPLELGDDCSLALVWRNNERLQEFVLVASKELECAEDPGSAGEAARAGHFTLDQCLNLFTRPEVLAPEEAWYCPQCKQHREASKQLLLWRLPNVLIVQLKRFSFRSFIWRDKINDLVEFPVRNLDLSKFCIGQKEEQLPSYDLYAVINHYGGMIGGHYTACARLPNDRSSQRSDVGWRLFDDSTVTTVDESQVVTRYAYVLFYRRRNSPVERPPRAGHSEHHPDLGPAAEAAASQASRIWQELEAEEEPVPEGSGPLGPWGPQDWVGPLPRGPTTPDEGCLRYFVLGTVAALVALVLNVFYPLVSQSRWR
Procedure, shortened: (§1)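 HEK293T lysate, 495 µg per sample in Tris/CHAPS/IGEPAL buffer with protease inhibitors, was treated in triplicate with fragment at 200 µM or vehicle for 3 h and then with Biotin-Ahx-Ub-VS at 0.5 µM final for 1 h. Labelled DUBs were NeutrAvidin-enriched, digested with LysC and trypsin, and run by diaPASEF LC-MS/MS. Spectronaut label-free quantities were global-median-normalised, and values are average log2 fragment/vehicle ratios by unpaired t-test on proteins with ≥2 unique peptides.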

[2] = target: USP24 (UniProt Q9UPU5)
USP24, sequence (Q9UPU5 whole entry): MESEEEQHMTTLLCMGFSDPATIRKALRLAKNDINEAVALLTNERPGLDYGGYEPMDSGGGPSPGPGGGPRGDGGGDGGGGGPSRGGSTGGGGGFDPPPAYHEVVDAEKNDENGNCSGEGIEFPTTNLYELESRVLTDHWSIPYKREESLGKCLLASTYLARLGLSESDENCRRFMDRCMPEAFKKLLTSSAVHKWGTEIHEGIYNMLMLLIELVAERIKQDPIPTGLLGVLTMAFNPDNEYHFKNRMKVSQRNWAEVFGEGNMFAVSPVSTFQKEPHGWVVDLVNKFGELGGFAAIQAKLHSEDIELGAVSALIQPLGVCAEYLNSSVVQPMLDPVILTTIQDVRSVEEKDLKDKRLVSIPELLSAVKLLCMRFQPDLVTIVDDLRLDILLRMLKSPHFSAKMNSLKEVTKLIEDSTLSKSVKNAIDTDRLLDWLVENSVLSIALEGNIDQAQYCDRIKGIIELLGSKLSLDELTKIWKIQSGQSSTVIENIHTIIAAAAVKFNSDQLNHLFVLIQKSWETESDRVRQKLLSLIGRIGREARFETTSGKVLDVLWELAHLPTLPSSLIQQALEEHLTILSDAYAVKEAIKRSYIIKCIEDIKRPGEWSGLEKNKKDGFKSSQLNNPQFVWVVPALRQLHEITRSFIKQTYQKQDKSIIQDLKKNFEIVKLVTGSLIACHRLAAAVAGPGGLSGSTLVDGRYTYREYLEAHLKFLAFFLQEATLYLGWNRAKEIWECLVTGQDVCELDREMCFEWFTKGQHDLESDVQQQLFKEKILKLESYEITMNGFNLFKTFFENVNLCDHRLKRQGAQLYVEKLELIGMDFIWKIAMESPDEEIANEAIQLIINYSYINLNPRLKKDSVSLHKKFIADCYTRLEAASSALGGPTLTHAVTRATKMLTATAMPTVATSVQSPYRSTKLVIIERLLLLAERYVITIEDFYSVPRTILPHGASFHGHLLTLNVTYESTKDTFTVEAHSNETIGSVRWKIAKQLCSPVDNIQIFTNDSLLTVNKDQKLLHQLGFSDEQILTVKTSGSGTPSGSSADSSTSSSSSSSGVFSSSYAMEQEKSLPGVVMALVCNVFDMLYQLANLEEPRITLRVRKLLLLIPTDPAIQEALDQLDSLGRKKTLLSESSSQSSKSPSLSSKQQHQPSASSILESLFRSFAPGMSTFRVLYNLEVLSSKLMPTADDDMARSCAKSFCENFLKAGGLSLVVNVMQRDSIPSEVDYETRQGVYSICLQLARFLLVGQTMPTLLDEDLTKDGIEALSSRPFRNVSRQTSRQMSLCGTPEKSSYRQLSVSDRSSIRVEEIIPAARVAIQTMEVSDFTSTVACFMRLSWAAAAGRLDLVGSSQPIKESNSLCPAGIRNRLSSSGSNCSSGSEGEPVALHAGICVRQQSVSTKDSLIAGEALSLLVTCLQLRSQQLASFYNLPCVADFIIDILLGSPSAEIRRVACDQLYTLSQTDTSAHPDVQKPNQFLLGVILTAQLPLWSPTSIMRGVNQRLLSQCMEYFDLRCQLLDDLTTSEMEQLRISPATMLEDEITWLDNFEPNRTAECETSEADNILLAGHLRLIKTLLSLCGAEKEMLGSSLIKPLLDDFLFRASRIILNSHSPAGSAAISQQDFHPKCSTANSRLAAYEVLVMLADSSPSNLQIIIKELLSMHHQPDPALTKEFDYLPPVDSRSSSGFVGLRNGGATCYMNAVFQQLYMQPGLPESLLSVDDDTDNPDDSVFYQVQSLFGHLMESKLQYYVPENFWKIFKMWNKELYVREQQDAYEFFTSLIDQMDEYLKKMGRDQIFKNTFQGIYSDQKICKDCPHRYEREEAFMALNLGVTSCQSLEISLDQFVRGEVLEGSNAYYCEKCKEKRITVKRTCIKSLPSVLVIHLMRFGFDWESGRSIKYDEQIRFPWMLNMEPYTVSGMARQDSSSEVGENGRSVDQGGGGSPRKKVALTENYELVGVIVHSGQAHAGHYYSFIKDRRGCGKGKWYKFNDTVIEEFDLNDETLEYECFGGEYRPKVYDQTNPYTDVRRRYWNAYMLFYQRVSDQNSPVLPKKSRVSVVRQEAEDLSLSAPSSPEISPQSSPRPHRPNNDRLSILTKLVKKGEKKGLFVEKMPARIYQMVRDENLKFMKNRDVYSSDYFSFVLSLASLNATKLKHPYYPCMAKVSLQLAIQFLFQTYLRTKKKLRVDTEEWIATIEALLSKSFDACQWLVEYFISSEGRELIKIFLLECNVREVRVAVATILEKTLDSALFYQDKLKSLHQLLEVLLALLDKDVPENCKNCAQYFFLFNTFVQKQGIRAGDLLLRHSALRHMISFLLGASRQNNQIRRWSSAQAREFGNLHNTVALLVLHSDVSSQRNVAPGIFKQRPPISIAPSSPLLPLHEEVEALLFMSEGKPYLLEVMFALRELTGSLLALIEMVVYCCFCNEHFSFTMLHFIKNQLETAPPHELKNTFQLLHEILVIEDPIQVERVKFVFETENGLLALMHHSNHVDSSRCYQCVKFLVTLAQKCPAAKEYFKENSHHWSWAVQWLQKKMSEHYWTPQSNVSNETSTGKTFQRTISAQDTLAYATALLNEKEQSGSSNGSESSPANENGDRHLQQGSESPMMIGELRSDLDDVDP
Procedure, shortened: as §1

[3] = target: T2, USP25 (UniProt Q9UHP3)
T2 sequence (whole entry): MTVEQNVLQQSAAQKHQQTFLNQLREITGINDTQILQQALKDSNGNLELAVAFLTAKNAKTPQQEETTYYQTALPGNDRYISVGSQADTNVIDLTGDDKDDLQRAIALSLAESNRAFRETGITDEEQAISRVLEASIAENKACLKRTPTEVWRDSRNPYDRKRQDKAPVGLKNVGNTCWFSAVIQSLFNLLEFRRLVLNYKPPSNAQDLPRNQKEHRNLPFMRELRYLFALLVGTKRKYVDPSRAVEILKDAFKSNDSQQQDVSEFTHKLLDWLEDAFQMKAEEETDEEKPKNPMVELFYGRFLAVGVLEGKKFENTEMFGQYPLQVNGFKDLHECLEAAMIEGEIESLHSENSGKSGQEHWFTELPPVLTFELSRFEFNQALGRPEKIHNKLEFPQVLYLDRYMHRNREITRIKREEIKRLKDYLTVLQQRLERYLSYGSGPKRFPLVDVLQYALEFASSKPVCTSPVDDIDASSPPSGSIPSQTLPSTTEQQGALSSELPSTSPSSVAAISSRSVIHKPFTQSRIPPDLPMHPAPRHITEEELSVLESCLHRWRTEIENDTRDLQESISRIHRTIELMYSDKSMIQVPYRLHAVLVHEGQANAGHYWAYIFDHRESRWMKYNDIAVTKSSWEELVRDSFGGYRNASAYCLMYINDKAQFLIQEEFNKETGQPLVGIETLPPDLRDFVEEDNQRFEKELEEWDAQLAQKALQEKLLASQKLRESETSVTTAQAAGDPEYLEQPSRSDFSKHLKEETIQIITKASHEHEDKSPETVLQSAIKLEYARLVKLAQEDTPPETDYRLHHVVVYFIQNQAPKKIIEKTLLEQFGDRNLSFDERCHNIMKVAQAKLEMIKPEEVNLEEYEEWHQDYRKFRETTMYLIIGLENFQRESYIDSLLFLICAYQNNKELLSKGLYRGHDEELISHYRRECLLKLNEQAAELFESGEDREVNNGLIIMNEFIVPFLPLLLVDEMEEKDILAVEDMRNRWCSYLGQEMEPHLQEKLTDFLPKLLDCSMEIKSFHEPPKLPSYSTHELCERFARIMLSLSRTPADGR
Procedure, shortened: as §1

[4] = target: T3, USP28 (UniProt Q96RU2)
T3 sequence (whole entry): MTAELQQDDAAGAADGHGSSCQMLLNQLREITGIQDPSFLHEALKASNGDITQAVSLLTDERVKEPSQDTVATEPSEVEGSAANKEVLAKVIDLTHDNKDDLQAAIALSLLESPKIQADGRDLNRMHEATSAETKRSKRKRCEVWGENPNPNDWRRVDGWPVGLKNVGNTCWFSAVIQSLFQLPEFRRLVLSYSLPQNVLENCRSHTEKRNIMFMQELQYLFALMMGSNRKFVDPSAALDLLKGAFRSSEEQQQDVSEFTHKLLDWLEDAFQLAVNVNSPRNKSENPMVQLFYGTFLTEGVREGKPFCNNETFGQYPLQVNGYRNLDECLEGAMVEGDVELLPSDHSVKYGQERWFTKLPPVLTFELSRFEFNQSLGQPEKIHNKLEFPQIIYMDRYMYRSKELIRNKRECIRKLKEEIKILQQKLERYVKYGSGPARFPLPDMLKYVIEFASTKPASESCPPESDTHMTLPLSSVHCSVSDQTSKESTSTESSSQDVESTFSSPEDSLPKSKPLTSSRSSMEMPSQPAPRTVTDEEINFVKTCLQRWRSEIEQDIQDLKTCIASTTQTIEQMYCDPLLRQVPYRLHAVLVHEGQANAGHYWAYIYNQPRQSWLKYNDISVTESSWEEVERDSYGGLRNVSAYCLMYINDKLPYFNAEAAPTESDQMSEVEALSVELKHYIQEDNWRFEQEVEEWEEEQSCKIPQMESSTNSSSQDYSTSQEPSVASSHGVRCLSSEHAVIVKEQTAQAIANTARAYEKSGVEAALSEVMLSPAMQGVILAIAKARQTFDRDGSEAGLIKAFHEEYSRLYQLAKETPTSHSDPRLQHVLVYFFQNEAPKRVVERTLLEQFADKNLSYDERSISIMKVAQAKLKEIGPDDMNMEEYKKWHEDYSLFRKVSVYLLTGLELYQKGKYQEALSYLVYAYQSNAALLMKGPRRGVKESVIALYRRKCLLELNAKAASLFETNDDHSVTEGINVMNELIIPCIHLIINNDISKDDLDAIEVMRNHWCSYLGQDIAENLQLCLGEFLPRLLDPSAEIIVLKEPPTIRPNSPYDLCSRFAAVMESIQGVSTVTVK
Procedure, shortened: as §1

Measured: log2 ratio of Biotin-Ahx-Ub-VS probe labelling

Cc1ccn2cc(CNC(=O)CCl)nc2c1.Cl
inactive: [1] -0.148 | [2] -0.106 | [3] -0.398 | [4] -0.272
